Screening data as filed in PubChem.
An excerpt weighted towards active compounds, which were near 2.3% of everything screened.
CHO-K1 Ca PAM = nonselective activator or artifact in parental CHO-K1 calcium assay | 0.02% of 360,000 active | ATP EC20, Fluo-8 calcium fluorescence; 0% at ATP EC20, 100% at ATP max | activation, % at 3 µM;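 active = activation above the run cutoff, the mean activation of all test compounds plus 3 SD, cut at about 40% in these data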;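 note: peak over basal fluorescence ratio in a 140 s read after ATP addition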
CHRM1 PAM = human CHRM1 positive allosteric modulation. activation, % at 3 µM. CHO-K1 hM1, Fluo-8 calcium fluorescence, ACh EC20; 0% = ACh EC20, 100% = maximal ACh. P11229. AID 588819. 0.088% of 360,000 active; in the data active = activation above about 19%, passing the limit was not always enough
Target sequence (P11229 whole entry, looked up): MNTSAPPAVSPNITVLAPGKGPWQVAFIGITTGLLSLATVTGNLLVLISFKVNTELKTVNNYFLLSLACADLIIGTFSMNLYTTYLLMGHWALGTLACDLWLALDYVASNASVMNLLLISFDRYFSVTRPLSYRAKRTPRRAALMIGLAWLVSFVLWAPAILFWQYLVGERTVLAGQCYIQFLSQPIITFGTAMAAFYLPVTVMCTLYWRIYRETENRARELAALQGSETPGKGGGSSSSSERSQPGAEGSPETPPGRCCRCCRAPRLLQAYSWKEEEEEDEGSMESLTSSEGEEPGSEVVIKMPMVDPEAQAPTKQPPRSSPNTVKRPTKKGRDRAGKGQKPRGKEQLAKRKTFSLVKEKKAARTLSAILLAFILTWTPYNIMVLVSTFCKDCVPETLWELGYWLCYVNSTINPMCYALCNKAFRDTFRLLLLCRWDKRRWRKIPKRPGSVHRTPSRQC
CHRM1 antagonist = blocks human M1 muscarinic receptor; P11229; CHO-K1 hM1, Fluo-8 calcium fluorescence, ACh EC80 antagonist; inhibition, % at 3 µM; 1.3% of 360,000 active; AID 588852;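 active = percent inhibition above its own plate's cutoff, namely the mean of that plate's compound wells plus 3 SD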;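 note: peak over basal fluorescence ratio during 140 s after agonist addition; 0% = ACh EC80 plus DMSO and 100% = DMSO alone without agonist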
M1 ag parental = nonselective activator or artifact in parental CHO-K1 cells. activation, % at 3 µM. Fluo-8 calcium fluorescence; scaled to maximal ATP response, vehicle zero. 0.48% of 360,000 active. AID 602248; in the data active = activation above about 15%;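 note: untransfected CHO-K1 host cells lacking M1 receptor as counterscreen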
M1 ag = human M1 muscarinic receptor agonism; P11229; CHO-K1 hM1, Fluo-8 calcium fluorescence, agonist mode; 0% DMSO, 100% acetylcholine EC100; activation, % at 3 µM; 0.33% of 360,000 active;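 active = activation above the run's mean compound activation plus 3 SD, cut at about 16% in these data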;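 note: peak over basal fluorescence ratio within a 140 s kinetic read after compound addition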
CHO-K1 Ca antag = M1 antagonist counterscreen hit in parental CHO-K1 cells; ATP-induced calcium, Fluo-8 fluorescence; inhibition, % at 3 µM; 0.6% of 360,000 active;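 active = inhibition above a per-plate cutoff, the plate's mean sample inhibition plus 3 SD, cut at about 24% in these data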;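 note: 0% = DMSO plus EC80 ATP and 100% = DMSO alone without ATP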
* marks the source's active call; other numbers are inactive results.

SMILES	CHO-K1 Ca PAM	CHRM1 PAM	CHRM1 antagonist	M1 ag parental	M1 ag	CHO-K1 Ca antag
COc1ccc(NS(=O)(=O)c2ccc(OCC(=O)N3CCCC3)cc2)cc1	20	-2	3	17*	4	-7
COc1ccc(S(=O)(=O)N2CCN(C(=O)c3ccc4ccccc4n3)CC2)cc1	-8	4	-2	3	-4	6
CN(C)c1ccc(/C=C/c2nc3ccccc3c(=O)n2CCO)cc1	-23	-30	34	14	30*	4
O=[N+]([O-])c1cc(-c2ccn[nH]2)ccc1Cl	21	10	-7	2	-9	-6
CCOc1ccc(C(C(=O)NCC2CCCO2)N(C(=O)c2snc(C(N)=O)c2N)c2ccccc2F)cc1 (stereo not given)	5	-6	18	2	5	40*
Cc1onc(-c2ccccc2Cl)c1C(=O)Oc1cccc2cccnc12	2	4	3	1	-4	-15
OCCCNCc1ccc(N(c2ccccc2)c2ccccc2)cc1	-2	-31	71*	5	-9	3
Cc1cccc(C)c1-n1nnnc1C(c1cccc2ccccc12)N1CCN(C/C=C/c2ccccc2)CC1 (stereo not given)	2	-8	-8	0	-3	-18
CN(CC(=O)Nc1cccc(S(=O)(=O)N2CCOCC2)c1)CC(=O)Nc1ccc(Cl)c(C(F)(F)F)c1	-25	-14	42*	6	-2	7
CCC(C)(C)NC(=O)CN(C(=O)CCC(=O)Nc1nccs1)c1ccc2c(c1)OCCO2	-8	0	6	0	-1	-5
CN(C(=O)c1cccc(NC(=O)Cc2ccc(NC(=O)C3CCN(C(=O)CCc4ccccc4)CC3)cc2)c1)C1CCC1	15	4	-9	1	-9	-11
O=C1c2cccc3c(N4CCCCC4)ccc(c23)C(=O)N1c1cccc(O)c1	-1	-7	32*	30*	36*	23
CSc1ncccc1C(=O)Nc1cccc(S(=O)(=O)N(C)c2ccccc2)c1	13	1	-6	7	-4	-20
CC1CCC(C(C)C)C(OC(=O)C[n+]2cc(-c3ccc(Cl)cc3)n3c2CCC3)C1 (stereo not given)	10	-23	85*	1	-2	-3
COc1ccccc1-n1c(O)c(C=NCc2ccccn2)c2ccccc2c1=O	13	8	-10	18*	2	-2
COC(=O)c1ccccc1NC(=O)CNC(=O)c1ccc(OC)c(OC)c1	13	3	-4	2	-4	-18
CCN(CC)CCNC(=O)c1ccc(NC(=O)Cc2ccccc2F)cc1	4	-9	4	0	-15	3
CC1(C(O)(C#CC[N+]2(C)CCCCC2)c2ccccc2)CCCC1 (stereo not given)	-15	-32	72*	0	-13	22
COc1ccccc1/C=C/C(=O)NC(=S)NCC1CCCO1 (stereo not given)	4	-12	35*	5	-3	2
COCc1c(C(=O)OCC(=O)N(C)C2CCS(=O)(=O)C2)oc2ccccc12 (stereo not given)	-1	-19	36*	0	-9	-6
O=c1ccc2c([nH]1)CCCCCCCCCC2	13	15	-6	0	8	3
OCC1(Cc2ccccc2F)CCCN(Cc2c(F)ccc(F)c2F)C1 (stereo not given)	19	5	-11	2	-4	-7
O=C(O)C1CCC(CNS(=O)(=O)c2ccccc2)CC1 (stereo not given)	10	8	-23	0	0	-11
COCCNC(=S)N1CCC(C(=O)c2ccc(F)cc2)CC1	6	18	-18	1	3	-9
CC(=O)c1ccc(NC(=O)c2cn(C)c(=O)c3ccccc23)cc1	8	-5	-6	2	1	-9
SMILES	CHO-K1 Ca PAM	CHRM1 PAM	CHRM1 antagonist	M1 ag parental	M1 ag	CHO-K1 Ca antag
Cc1oc(CN2CCOCC2)cc1C(=O)O	11	8	-5	2	-8	-2
CC1=CCC(C(=O)N/N=C/c2cccs2)C(c2ccc(F)cc2)C1 (stereo not given)	48*	7	-9	1	1	-14
c1ccc2c(c1)CCN(c1ncnc3c1[nH]c1ccccc13)C2	3	-11	43*	11	3	22
COc1ccc(Cl)cc1NC(=O)CN1CCN(Cc2ccccc2)CC1	11	5	-3	3	-5	-4
CC1OC2CC(=O)OC2C2=C1C(=O)c1c(O)cccc1C2=O (stereo not given)	24	-1	50*	5	16*	12
Cc1cc(C)cc(C(=O)N2CCCCCC2)c1	5	1	-2	1	-7	-9
COC(=O)[C@H](Cc1ccccc1)NC(=O)CC[C@H]1O[C@@H](n2ccc(=O)[nH]c2=O)[C@H](O)[C@@H]1O	25	0	-23	1	-2	-24
CCc1nc2ccc(C(=O)NCCOc3ccc(OC)cc3)cn2c1N(CCC(C)C)CCN(C)C	31	-8	11	3	34*	-12
O=C(Nc1cccnc1)c1ccc(Oc2ccccc2)cc1	7	2	-7	1	-3	-8
Cc1coc2c(C)c3oc(=O)c(CCC(=O)N4CCC(C(=O)NCCCC(=O)O)(c5ccccc5)CC4)c(C)c3cc12	2	4	-4	1	-1	-11
COC(=O)c1ccc(CSc2ncnc3c2oc2ccccc23)o1	15	9	-17	1	-3	-9
COc1cc2c(cc1NC(=O)C(C)OC(=O)C1CC(=O)N(Cc3ccco3)C1)oc1ccccc12 (stereo not given)	-6	1	0	0	-2	29*
COc1cccc(CN(C)C(=O)C(Cc2ccccc2)NC(=O)c2ccccc2)c1OC (stereo not given)	-17	-12	29*	5	-2	13
NC(=O)c1cccc(-c2cnc3c(Nc4cccc(OC(F)(F)C(F)F)c4)nccn23)c1	-16	6	-4	0	2	31*
CN(C)CC/C=C1/c2ccccc2COc2ccc(CC(=O)O)cc21	-9	-9	-2	0	-9	6
CCC(C)NS(=O)(=O)c1ccc(S(=O)(=O)N2CCCC3(CCCCC3)C2)cc1 (stereo not given)	0	-22	36*	3	-5	11
Cc1cc(S(=O)(=O)NC2CCN(Cc3ccccc3)CC2)c(C)cc1Cl	17	-24	52*	8	-4	-13
OCC1OC(c2ccccc2)OC2COC(c3ccccc3)OC12 (stereo not given)	-3	-1	-5	1	1	-13
